PubChem BioAssay (EPA / NIEHS)
Results filed as inconclusive are left out. Calls of active or inactive are those of the source. Rule for the calls: active = hit-call score of the fitted dose curve at least 0.9, where 1 is the maximum; inconclusive = response in the unintended direction; inactive = score below 0.9.

How the values were obtained:
[1] = molecular target: Cellular tumor antigen p53 (Homo sapiens) (UniProt P04637); assay: TOX21_p53_BLA_p2_ratio: Tox21 HCT-116 p53 Agonism Beta-lactamase Assay, Ratio, Phase 2 (AID 2283592)
Cellular tumor antigen p53 (Homo sapiens), sequence (P04637 whole entry, looked up): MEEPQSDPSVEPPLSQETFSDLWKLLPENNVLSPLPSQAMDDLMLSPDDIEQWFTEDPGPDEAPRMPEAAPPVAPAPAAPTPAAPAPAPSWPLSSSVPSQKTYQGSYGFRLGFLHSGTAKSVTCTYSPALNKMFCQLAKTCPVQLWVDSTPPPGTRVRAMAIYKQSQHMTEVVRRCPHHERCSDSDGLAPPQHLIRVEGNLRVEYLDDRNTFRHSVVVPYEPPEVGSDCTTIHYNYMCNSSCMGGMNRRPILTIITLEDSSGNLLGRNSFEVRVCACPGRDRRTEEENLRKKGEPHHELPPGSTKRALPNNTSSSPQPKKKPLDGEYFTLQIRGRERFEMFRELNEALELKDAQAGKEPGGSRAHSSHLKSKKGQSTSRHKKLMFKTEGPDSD
How it was run: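 HCT116 p53-bla; 4000 cells/well; 5 h pre-incubation; cpd in DMSO, 217-fold dilution; 16 h 37C/5% CO2; CCF4-AM 2 h RT; Ex 405, Em 460/530 ratio; DMSO = baseline; positive fitting direction.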

[2] = TOX21_p53_BLA_p3_viability: Viability Assessment in the Tox21 HCT-116 p53 Agonism Beta-lactamase Assay, Phase 3 (AID 2283593);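 note: cells exposed to compound for 16 h before reading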
How it was run: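 HCT-116 cells (4000/well) rested 5 h at 37C, then got DMSO compounds by pin tool (217-fold dilution) for 16 h at 37C, 5% CO2. After the bla read, CellTiter-Glo was added and luminescence read at 30 min, room temperature.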

[3] = molecular target: Cellular tumor antigen p53 (Homo sapiens) (UniProt P04637); assay: TOX21_p53_BLA_p3_ratio: Tox21 HCT-116 p53 Agonism Beta-lactamase Assay, Ratio, Phase 3 (AID 2283596)
How it was run: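 HCT116 p53-bla cells (4000/well) given compound in DMSO (217-fold dilution) after 5 h, incubated 16 h at 37C. CCF4-AM substrate 2 h at room temperature; 460/530 nm emission ratio, gain fitted against DMSO.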

[4] = TOX21_p53_BLA_p5_viability: Viability Assessment in the Tox21 HCT-116 p53 Agonism Beta-lactamase Assay, Phase 5 (AID 2283600)
How it was run: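 4000 cells/well; 5 h pre-incubation; DMSO compounds pin-transferred, 217-fold dilution; 16 h, 37C/5% CO2; CCF4-AM 2 h RT; CellTiter-Glo 30 min RT; luminescence.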

[5] = molecular target: Cellular tumor antigen p53 (Homo sapiens) (UniProt P04637); assay: TOX21_p53_BLA_p4_ratio: Tox21 HCT-116 p53 Agonism Beta-lactamase Assay, Ratio, Phase 4 (AID 2283601)
How it was run: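 HCT116 cells carrying an inducible beta-lactamase reporter were plated at 4000 cells/well, rested 5 h, then exposed to compounds in DMSO (217-fold dilution) for 16 h at 37C. CCF4-AM substrate was loaded 2 h at room temperature; 460/530 nm emission ratio scored gain-of-signal versus DMSO.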

[6] = TOX21_p53_BLA_p4_viability: Viability Assessment in the Tox21 HCT-116 p53 Agonism Beta-lactamase Assay, Phase 4 (AID 2283597);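 note: hits lower the luminescence signal meaning cytotoxicity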
How it was run: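 Cells plated, 5 h pre-incubation; DMSO compounds pinned (217-fold dilution); 16 h, 37C/5% CO2; CCF4-AM 2 h RT; CellTiter-Glo 30 min RT; luminescence read.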

[7] = molecular target: Cellular tumor antigen p53 (Homo sapiens) (UniProt P04637); assay: TOX21_p53_BLA_p5_ratio: Tox21 HCT-116 p53 Agonism Beta-lactamase Assay, Ratio, Phase 5 (AID 2283599)
How it was run: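 HCT-116 cells carrying a p53-inducible beta-lactamase reporter were seeded at 4000 cells/well and dosed after 5 h with compound in DMSO (217-fold dilution). After 16 h at 37C, CCF4-AM substrate was added for 2 h, and the 460/530 nm emission ratio was scored as gain-of-signal versus DMSO.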

[8] = TOX21_TR_RXR_BLA_Agonist_Followup_viability: Viability Assessment in the Tox21 Thyroid Hormone Receptor beta Retinoid X Receptor alpha (RXRa) Agonism Beta-lactamase (BLA) Follow-Up Assay (AID 2283970)
How it was run: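 RXRa-UAS-bla HEK293T cells seeded at 2,500/well in phenol red-free DMEM with 2% charcoal-stripped FBS, exposed to compound 16h at 37C/5% CO2 in qHTS. Viability read by CellTiter-Glo ATP luminescence; bidirectional fitting against DMSO baseline, signal loss indicating cytotoxicity.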

Measured: outcome

CSc1cnccn1
inactive: [1] | [2] | [3] | [4] | [5]

COC(=O)CCC(=O)CN
inactive: [1] | [2] | [3] | [4]

CC1CS(=O)(=O)CCN1N=Cc1ccc([N+](=O)[O-])o1 (centres undefined)
inactive: [1] | [2] | [6] | [7] | [4]

C=CC1CC2C=CC1C2 (centres undefined)
not listed: [3] | [8]
inactive: all other assays above

NCCN1CCNC1=O
inactive: [1] | [2] | [3] | [4] | [5]

O=C(O)c1ccccc1Nc1cc(Cl)ccc1C(=O)O
not listed: [3] | [8]
inactive: all other assays above

N#CC1(O)CCCCC1
inactive: [1] | [2] | [3] | [5]

CC(=O)N[C@@H](CCC(N)=O)C(=O)O
inactive: [1] | [2] | [6] | [7] | [4]

CCS(=O)(=O)CCn1c([N+](=O)[O-])cnc1C
inactive: [1] | [2] | [3] | [5]

CCCCCCCCCCCCCCC(=O)NC(CO)CCCCCCCCCCCCCC (centres undefined)
inactive: [1] | [2] | [6] | [7]

CC1=C(/C=C/C(C)=C\C=C\C(C)=C\C(=O)O)C(C)(C)CCC1
not listed: [4] | [6]
inactive: all other assays above

COC(=O)CCCCCCCC(=O)OC
inactive: [1] | [2] | [6] | [7] | [4]
